# Screens (PubChem BioAssay)
# ELG1 genotoxic – inducers of genotoxicity in HEK293T ELG1-luciferase cells. Potency, µM (highest dose often 46 µM), without a hit: top-dose activity change, positive = activation, usual class: activators. HEK293T ELG1-luciferase reporter, luminescence, 16 h. hit rate 1.3% among 330,000; further: % of control where 0% means no effect; nearly all actives have a fitted effect of over 60% in size
#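 After overnight (16 hr) compound treatment at 37 °C, ELG1-luciferase HEK293T cells were lysed with ONE-Glo; luminescence quantified 30 min later at room temperature.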
# Rab9 promoter act – activators of Rab9 promoter; hit rate 2.8% among 320,000; Potency, µM (top dose mostly 9.22 µM), inactives show top-dose activation, negative = inhibition, usual class: activators; AID 485297; Huh7 Rab9 promoter-luciferase reporter, luminescence, 24 h; further: % of control where 0% means no effect; nearly all actives have a fitted effect of over 60% in size
#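 Using Huh7 cells stably transfected with Rab9 promoter–luciferase, compounds were incubated 24 h at 37 °C, 5% CO2; luciferase luminescence was read 10 min after reagent addition.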
# NPC1 promoter act – activates the NPC1 promoter; hit rate 2.4% among 320,000; Potency, µM (top dose mostly 9.22 µM), for inactives: at the highest dose activation, most hits filed as activators; Huh7 NPC1 promoter luciferase reporter, 24 h; AID 485313; further: % of control where 0% means no effect; nearly all actives have a fitted effect of over 60% in size
#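 Huh7 reporter cells (NPC1 promoter driving luciferase) are dosed with compound for 24 h at 37 °C, 5% CO2; luciferase detection reagent is then added and luminescence measured after 10 min at ambient temperature.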
# SMN2 splice enh – increases expression of the SMN2 splice variant; HEK293 SMN2-luciferase splicing reporter, luminescence, 30-36 h; Potency, µM (doses to about 46.1 µM), without a hit: top-dose activity change, positive = activation, hits mostly activators; hit rate 2.8% among 210,000; further: % of control where 0% means no effect; nearly all actives have a fitted effect of over 55% in size
#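 HEK293 cells carry an SMN2 […]–luciferase reporter in which exon 7 inclusion puts luciferase in frame. Cells were plated 10-12 h before compound addition, then incubated 30-36 h at 37C. ONE-Glo luminescence was read; sodium butyrate at 4.5 mM final served as control.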
# FLuc modulator – inhibits or activates purified firefly luciferase, miR-21 counter-screen | P08659 | purified FLuc, Km substrates, luminescence inhibition | Potency, µM (top dose mostly 57.5 µM), inactives show at the highest dose activity change, negative = inhibition, hits mostly inhibitors | hit rate 6.9% among 360,000 | AID 588342;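 further: plate controls were vehicle for no effect and reference inhibitor for full effect; nearly all actives have a fitted effect of over 55% in size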
# Target sequence (P08659 whole entry, looked up): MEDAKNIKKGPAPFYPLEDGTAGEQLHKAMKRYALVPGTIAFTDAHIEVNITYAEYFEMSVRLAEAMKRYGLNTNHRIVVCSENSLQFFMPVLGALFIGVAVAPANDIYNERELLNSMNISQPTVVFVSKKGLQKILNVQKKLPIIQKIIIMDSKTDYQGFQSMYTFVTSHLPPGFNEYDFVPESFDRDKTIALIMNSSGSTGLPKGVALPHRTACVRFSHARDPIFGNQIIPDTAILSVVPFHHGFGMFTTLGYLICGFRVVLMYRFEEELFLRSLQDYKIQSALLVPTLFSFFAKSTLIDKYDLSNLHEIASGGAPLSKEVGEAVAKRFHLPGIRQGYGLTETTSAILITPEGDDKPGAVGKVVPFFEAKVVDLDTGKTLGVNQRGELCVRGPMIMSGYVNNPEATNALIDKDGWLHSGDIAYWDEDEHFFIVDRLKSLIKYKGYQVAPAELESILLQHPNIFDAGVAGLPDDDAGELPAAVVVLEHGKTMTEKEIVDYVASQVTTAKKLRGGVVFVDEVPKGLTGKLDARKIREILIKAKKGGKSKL
#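 Purified P. pyralis luciferase (10nM final) with 10uM D-luciferin and 10uM ATP (Km levels) in 50mM Tris acetate pH 7.5, 10mM Mg acetate, 0.01% Tween-20, 0.05% BSA; qHTS 6-point titration, ~60 µM downward; luminescence read.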
# ELG1 DNA repair – blocks ELG1-dependent DNA repair in HEK293T cells. HEK293T ELG1-luciferase reporter, luminescence, 16 h; DNA damage induced by 5-fluorouridine. Potency, µM (highest dose often 46.1 µM), for inactives: top-dose activity change, negative = inhibition, most hits filed as inhibitors. hit rate 2.3% among 330,000; further: on the % scale 0 is the no-effect control and ±100 the full control effect; nearly all actives have a fitted effect of over 55% in size
#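 In this reporter screen, reduction of luminescence relative to DMSO vehicle indicated activity. Compounds and 5-fluorouridine were added together to 2,000 cells per well, incubated for 16 hr at 37 °C, then developed with ONE-Glo.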
# * = called active by the depositor; ? = inconclusive; . = no result given; [ ] = remark or other dose. Hits are enriched below; roughly 9.3% of the tested compounds scored in any of these assays. The call rests on the fitted dose curve; in most records, active means well fitted curve in the direction sought with a large enough effect; inconclusive means small, poorly fitted or top-dose-only effect, or another doubt; inactive means no such curve, though single readings can be large; an effect the other way counts as inactive or inconclusive. Potency means the concentration at half of the fitted maximal effect.
SMILES,ELG1 genotoxic,Rab9 promoter act,NPC1 promoter act,SMN2 splice enh,FLuc modulator,ELG1 DNA repair
COc1cc(OC)c(NC(=O)C(C)n2nc(-c3ccc(C)c(C)c3)ccc2=O)cc1Cl (stereo unspecified),.,.,.,.,-14%,.
Cc1ccc(OCCNC(=O)c2cccc(C)c2)cc1,3%,5%,16%,.,1%,0%
O=C(CSc1nc(O)c(C/C=C/c2ccccc2)c(=O)[nH]1)Nc1cccc(F)c1,.,.,.,-8%,11µM*,.
CCN(CC)C(=O)Oc1ccc2c(=O)c(-c3ccc(OC)cc3)coc2c1,1%,?,1.8µM*,-12%,8.5µM*,?
COc1ccccc1/C=N/OC(=O)c1ccc(F)cc1,3%,1%,3%,.,3.4µM*,17%
CCc1ccc(OCC(=O)N/N=C(\C)c2ccc(-n3ccnc3)cc2)cc1,9%,18%,15%,.,1.3µM*,-11%
Cn1nc(C(=O)Nc2ccc(Cl)cc2)cc1C(=O)Nc1ccc(Cl)cc1,0%,16%,0%,.,1%,-7%
CCCCCNc1nc2c(-c3ccccc3)nnn2c2ccccc12,.,.,.,0%,0%,.
O=C(OCCc1cc2ccccc2c(=O)o1)c1cccs1,-1%,1%,26%,.,4.3µM*,?
CCSC1(SCC)N=C(N)C2(C#N)C(c3ccccc3)NC3=C(CCC3)C12C#N (stereo unspecified),-3%,8%,6%,20%,-1%,16%
Cc1cc(C(=O)OCC(=O)N2CCCC2)c2ccccc2n1,2%,8%,0%,23%,2%,9%
Cc1ccc2[nH]c3c(N4CCOCC4)ncnc3c2c1,6%,3%,1%,-42%,17µM*,-20%
COc1ccc(NC(=O)CCNC(=O)Cn2ccc3ccccc3c2=O)cc1OC,0%,-1%,-6%,.,-2%,-2%
CCOc1ccc(NC(=S)NC(=O)c2c(Br)cnn2C)c([N+](=O)[O-])c1,2%,17%,8%,3%,6µM*,24%
CCOc1ccccc1/C=N/n1nnnc1N,6%,0%,5%,.,-5%,4%
Cc1cc2c(cc1C)NC1=C(N2)OC(c2cccc(O)c2)C1=O (stereo unspecified),6%,-3%,-1%,.,?,-16%
COc1cc(Cl)c(C)cc1NC(=O)c1cc(S(=O)(=O)N2CCCC2)ccc1F,.,.,.,.,-5%,.
Cc1nn(C)cc1C(C)NC(=O)c1cc(COc2c(F)cccc2F)on1 (stereo unspecified),3%,-2%,-7%,.,5%,1%
COc1ccc(NC(=O)Cn2c(SCc3ccc(C)cc3)nc3cccnc32)cc1OC,.,.,.,.,0.6µM*,.
CCc1nnc(SCC(=O)N(C)c2ccccc2)c2cc3sccc3n12,.,.,.,.,-3%,.
CCOc1ccccc1NC(=O)NCc1ccc2c(c1)CCN2C(=O)c1ccccc1,.,.,.,.,-15%,.
COc1cccc2sc(NNC(=O)COc3ccccc3)nc12,-2%,-1%,4%,5%,-1%,-6%
O=C(CSc1nnc(NC(=O)c2ccccc2F)s1)NC1CCCC1,8%,3.2µM*,?,.,11µM*,?
Cc1cc(C)cc(C(=O)OCC(=O)Nc2cccc(S(=O)(=O)NC3=NCCCCC3)c2)c1,0%,-5%,-4%,-20%,-5%,?
C/C(=N\NC(=O)c1ccoc1C)c1ccccc1,?,2µM*,2.5µM*,.,11µM*,?
SMILES,ELG1 genotoxic,Rab9 promoter act,NPC1 promoter act,SMN2 splice enh,FLuc modulator,ELG1 DNA repair
Cc1ccc(C)c(C(=O)O/N=C(\N)c2ccc(Br)cc2)c1,?,27%,?,?,15µM*,?
Cc1ccc(C(=O)NCCOc2ccc(Cl)cc2)cc1,?,18%,?,.,24µM*,?
CC(C)C[C@H](NC(=O)c1nc[nH]c1C(=O)N(C)Cc1ccccc1)C(=O)OCc1ccccc1,-1%,1%,?,.,0%,9%
COc1ccc(N(C)S(=O)(=O)c2cccc(C(=O)OCC(=O)N(C)c3ccccc3)c2)cc1,-9%,.,.,.,.,16µM*
O=C1CN(S(=O)(=O)c2ccc(F)cc2)CCN1,-2%,.,.,.,.,10%
COc1ccc(-n2c(C)c(C)c3c(N)ncnc32)cc1,-16%,14%,13%,.,-4%,10µM*
Cc1csc(NC(=O)CCNC(=O)c2ccccc2Cl)n1,0%,0%,-3%,3%,-3%,-12%
COc1ccc(C2CC(=O)c3cnc(N4CCc5ccccc54)nc3C2)cc1OC (stereo unspecified),-3%,-3%,0%,.,-1%,-3%
CC(C)c1ccccc1NC(=S)NCC1(N(C)C)CCCCC1,-2%,-9%,-3%,.,2%,-3%
COc1ccccc1Nc1nc(C)c(C(=O)Nc2ccccc2)s1,1%,12%,-5%,5%,15µM*,1%
COc1ccc(Cn2c(O)c(C=Nc3ccc(O)cc3)c3ccccc3c2=O)cc1,-3%,-2%,-3%,-13%,-8%,23µM*
c1ccc2[nH]c(SCc3ccc(-c4nnco4)cc3)nc2c1,?,3.5µM*,?,26%,11µM*,?
C=C(C)Cn1c(SCC(=O)N/N=C/c2cccc(O)c2)nc2ccccc2c1=O,-2%,1%,0%,7%,2%,21µM*
CCCCNC(=O)/C(C#N)=C/c1cccnc1,13%,3%,4%,5µM*,1%,2%
CCNS(=O)(=O)c1ccc(CCC(=O)N2CCc3ccccc3C2)cc1,-4%,-2%,-4%,.,4%,-15%
Cc1ccc(C)c(N2CCN(C(=O)c3ccc(CS(=O)Cc4ccc(Cl)cc4)o3)CC2)c1 (stereo unspecified),-13%,-5%,0%,.,0%,15µM*
COc1ccc(C(=O)NCc2ccccc2OC)cc1,1%,-2%,9%,3%,-8%,17%
CSc1nnc2c3ccccc3n(Cc3ccccc3)c2n1,1%,-6%,1%,-7%,2%,19%
O=C(/C=C/c1cccs1)c1ccc([N+](=O)[O-])cc1,2%,9%,0%,.,4.3µM*,?
NC(=S)N/N=C1\CC(c2ccc3c(c2)OCCCO3)Oc2ccc(F)cc21 (stereo unspecified),-7%,1%,-1%,.,15µM*,3.7µM*
O=C(NC(=S)NCCC1=CCCCC1)c1ccc(Br)o1,12%,?,21%,26%,?,?
